Screens deposited in PubChem BioAssay by The Scripps Research Institute Molecular Screening Center.
Compounds with a hit are over-represented: about 3.4% of the library has one in this group of screens.
PLCg1 inh: PLC-gamma1 enzyme inhibitors, primary screen, biochemical, fluorescence, purified enzyme; 1-phosphatidylinositol 4,5-bisphosphate phosphodiesterase gamma-1 (Homo sapiens), P19174; fluorogenic substrate; inhibition, % at 12.2 µM; hit rate 0.84% among 370,000; in the data active = inhibition above about 9.5%
PLCb3 inh: human PLC-beta3 inhibitors, primary screen, biochemical, fluorescence | hit rate 0.18% among 370,000 | 1-phosphatidylinositol 4,5-bisphosphate phosphodiesterase beta-3 (Homo sapiens), Q01970 | inhibition, % at 12.2 µM | AID 720704, 2013 | Purified PLC-beta3, fluorogenic substrate; in the data active = inhibition above about 11%
ADAM10 inh: human ADAM10 inhibitors, primary screen, biochemical, QFRET, HTS. Disintegrin and metalloproteinase domain-containing protein 10 (Homo sapiens), O14672. recombinant ADAM10, EDANS/DABCYL FRET peptide cleavage, 3 h. inhibition, % at 7 µM. hit rate 0.62% among 370,000. AID 720582, 2013;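 active = inhibition above a per-campaign cutoff equal to the mean of compounds falling between control-based bounds plus 3 SD, cut at about 20% in these data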
KLK7 zymogen act: proKLK7 zymogen activators, primary screen, biochemical, fluorescence intensity. purified proKLK7, EDANS-DABCYL substrate fluorescence; 100% is mature enzyme control, 0% vehicle. activation, % at 7 µM. hit rate 0.9% among 370,000;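 active = activation above the mean of all tested compounds plus 3 SD, computed per campaign excluding outliers beyond control limits, cut at about 13% in these data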
Target sequence (P49862 whole entry, looked up): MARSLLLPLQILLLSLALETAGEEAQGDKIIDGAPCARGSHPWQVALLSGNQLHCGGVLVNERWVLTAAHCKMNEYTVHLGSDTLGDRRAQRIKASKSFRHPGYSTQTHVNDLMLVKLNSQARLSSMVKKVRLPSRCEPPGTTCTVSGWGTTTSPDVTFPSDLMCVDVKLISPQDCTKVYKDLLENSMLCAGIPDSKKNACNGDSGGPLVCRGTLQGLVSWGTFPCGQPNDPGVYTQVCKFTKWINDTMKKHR
ADAM17 inh: ADAM17 inhibitors, primary screen, biochemical, QFRET. Disintegrin and metalloproteinase domain-containing protein 17 (Homo sapiens), P78536. recombinant ADAM17, EDANS/DABCYL FRET peptide cleavage. inhibition, % at 6.95 µM. hit rate 0.83% among 370,000;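 active = inhibition above the mean of compounds lying between control limits plus 3 SD, set per campaign, cut at about 8.5% in these data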
HGIII-sPLA2 inh: human group III sPLA2 inhibitors, primary screen, biochemical, QFRET, BODIPY PC-A2 liposome substrate. Group 3 secretory phospholipase A2 (Homo sapiens), Q9NZ20. QFRET BODIPY PC-A2 liposome hydrolysis, fluorescence. inhibition, % at 12.2 µM. hit rate 0.56% among 370,000;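 active = inhibition above mean plus 3 SD of compounds lying within the high and low control bounds, cut at about 19% in these data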
KLK7 act conf: proKLK7 zymogen activators, confirmation, biochemical, fluorescence intensity, triplicate; activation, % at 7 µM; shares compounds with KLK7 zymogen act; purified proKLK7, EDANS-DABCYL substrate fluorescence; scaled: vehicle 0, mature enzyme 100; hit rate 68% among 3,200;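 active = activation, as change over the incubation, above the mean of all tested compounds plus 3 SD, cut at about 13% in these data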
EDANS interfere: EDANS-DABCYL substrate optical interference, artefact control for kallikrein-7 zymogen activator project, biochemical, fluorescence intensity, high throughput. hit rate 80% among 3,200. shares compounds with KLK7 zymogen act. activation, % at 7 µM. no enzyme, 4 h; solvent 0%, active enzyme control 100%;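 active = activation above the all-compound mean plus 3 SD, ignoring values outside control-based bounds, cut at about 4.8% in these data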;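 also: value is the 4 h activation minus the activation read at time zero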
K7 EDANS ctr: counter-screen for kallikrein-7 activators: EDANS-DABCYL interference, dose response; shares compounds with KLK7 zymogen act; EDANS-DABCYL peptide fluorescence interference, no enzyme; EC50, µM; hit rate 20% among 250;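 active = compounds that raise the fluorescence signal in this interference counterscreen, with EC50 at or below 10 µM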;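 also: intact quenched peptide substrate alone read at 355 nm excitation and 520 nm emission; signal is fluorescence gain from T0 to T4 after four hours at room temperature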
Large screens that a line does not name were inactive (follow-up assays come after a bar, where shown).

CS(=O)(=O)Nc1ccccc1C(=O)NCCSc1ccc(Cl)cc1	none
Cc1cc(=O)oc2c(CN3CCN(CCO)CC3)c(O)ccc12	KLK7 zymogen act 120 | KLK7 act conf 65 | EDANS interfere 69
COc1ccc(Nc2oc(-c3ccc(Cl)cc3)nc2C#N)cc1	none
Cc1cccn2c(=O)c3cc(C(=O)N4COCC4(C)C)n(Cc4ccccc4)c3nc12	none
Cc1c(Cc2ccccc2)c(=O)oc2c(CN(C)C)c(O)c(Cl)cc12	KLK7 zymogen act 48 | KLK7 act conf 68 | EDANS interfere 67
O=C(Nc1ccc(OC(F)(F)F)cc1)Nc1c(-c2ccc(C(F)(F)F)cc2)nc2ncccn12	none
CCNc1nc(NC(C)C)nc(OCCOC(=O)Nc2ccccc2)n1	none
O=C(Nc1nnc(Cc2ccccc2)s1)c1ccccc1	none
COP(=O)(CC(=O)O)C(CC(C)C)NC(=O)OCc1ccccc1 (stereo not given)	none
CCn1cc(-c2ccnc3cc(C(=O)O)nn23)c(C)n1	KLK7 zymogen act 27 | KLK7 act conf 73 | EDANS interfere 75
Cc1cc(Cl)ccc1NC(=O)COC(=O)c1cc([N+](=O)[O-])ccc1N1CCOCC1	none
CCN1CCN(Cc2c(O)ccc3c(C)cc(=O)oc23)CC1	KLK7 zymogen act 44 | KLK7 act conf 71 | EDANS interfere 73
COc1ccc(N2CCN(CCNS(=O)(=O)c3cccs3)CC2)cc1	none
Nc1cccc2c1C(=O)N(C(=O)c1cccc(S(=O)(=O)N3CCCC3)c1)C2=O	KLK7 zymogen act 32 | KLK7 act conf 190 | EDANS interfere 196
COc1ccccc1-c1coc2c(CN3CCOCC3)c(O)ccc2c1=O	KLK7 zymogen act 159 | KLK7 act conf 66 | EDANS interfere 58
CC(C)C1NC(C(=O)O)Cc2c1[nH]c1ccccc21 (stereo not given)	KLK7 zymogen act 30 | KLK7 act conf 56 | EDANS interfere 49
CN(C)CCCN(C(=O)c1cc2ccccc2oc1=O)c1nc2ccc(F)cc2s1	none
Cc1c(CC(=O)N2CCN(C(=O)C3COc4ccccc4O3)CC2)c(=O)oc2c(C)c(O)ccc12 (stereo not given)	KLK7 zymogen act 39.5 | KLK7 act conf 69.8 | EDANS interfere 69.7
CS(=O)(=O)c1cccc(C(=O)Nc2ccc(-c3nc4ccccc4[nH]3)cc2)c1	KLK7 zymogen act 84 | KLK7 act conf 55 | EDANS interfere 63
Cc1ccc(C(=O)NNC(=S)NC(=O)c2ccc(Cl)cc2Cl)cc1	none
Cc1ccnc(NC(=S)NC(=O)c2cncc(Br)c2)c1	KLK7 zymogen act 13 | KLK7 act conf 14 | EDANS interfere 15
O=C(CSc1nc2c(c(=O)[nH]1)CCCC2)N1CCOCC1	none
O=S1(=O)CC2c3ccccc3CCN2CN1Cc1ccccc1 (stereo not given)	none
COc1cc2c(cc1OC)CN(C1CCCN(Cc3cccc(C(C)=O)c3)C1)CC2 (stereo not given)	KLK7 zymogen act 23 | KLK7 act conf inactive | EDANS interfere 12
O=S(=O)(Nc1cccc(-c2cn3cccnc3n2)c1)c1ccc(-c2ccccc2)cc1	none
O=C(/C=C/c1ccccc1)c1ccc(NC2=NCCCS2)cc1	none
O=C1Nc2ccc(S(=O)(=O)NCc3ccccn3)c3cccc1c23	KLK7 zymogen act 16 | KLK7 act conf 72 | EDANS interfere 72
O=S(=O)(N[C@H]1CCCC[C@@H]1N1CCOCC1)c1ccc(Cl)cc1	none (no result: KLK7 zymogen act)
O=c1c2ccccc2c(/C=N/c2n[nH]c(CCCO)n2)c(O)n1-c1ccccc1Cl	KLK7 zymogen act 27 | KLK7 act conf inactive | EDANS interfere 5.8
COc1cc(OC)c2c(C)c(Cl)c(=O)oc2c1	KLK7 zymogen act 15 | KLK7 act conf 78 | EDANS interfere 72
CCCc1cc(=O)oc2c(CN3CCCC3)c(O)ccc12	KLK7 zymogen act 60 | KLK7 act conf 72 | EDANS interfere 69
Cc1cccn2c(=O)c3cc(C(=O)N4CCOCC4)n(C)c3nc12	KLK7 zymogen act 20 | KLK7 act conf 46 | EDANS interfere 35 | K7 EDANS ctr inactive
COc1cccc(N2CCN(C(=O)COc3cc(=O)n(C)c4ccccc34)CC2)c1	none
Cc1cccc(C)c1NC(=O)[C@@H]1CC(=O)O[C@@H]1c1ccccc1	none
COc1cc(OC)c2c(=O)cc(-c3ccccc3)oc2c1	none
CSCCC(NC(C)=O)C(=O)Oc1ccc2c3c(c(=O)oc2c1)CCCC3 (stereo not given)	KLK7 zymogen act 53 | KLK7 act conf 61 | EDANS interfere 66
O=C(OCc1cn(Cc2cc(F)cc(F)c2)nn1)N1CCOCC1	none
COC(=O)c1cc(S(=O)(=O)N2CCN(C(C)=O)CC2)cn1C	none
O=S(=O)(Nc1cccc(-c2cn3cccnc3n2)c1)c1ccccc1	KLK7 zymogen act 70 | KLK7 act conf 15 | EDANS interfere 18
NS(=O)(=O)c1ccc(N/N=C/c2ccccn2)c([N+](=O)[O-])c1	none
CCOc1ccc(CCN2C(=S)N([C@@H](Cc3ccc(O)cc3)CN3CCC[C@@H]3CN3C(=S)NC[C@@H]3Cc3ccccc3)C[C@@H]2CC(C)C)cc1	none
COC(=O)C1CC(c2c(OC)cc(OC)cc2OC)=NO1 (stereo not given)	none
